{"source": "PubChem BioAssay AID927", "about": "(National Center for Advancing Translational Sciences (NCATS), 2007)", "note": "The whole screen tested about 60,000 compounds, of which about 65 (0.1%) were called active. The call rests on the fitted dose curve; in most records, active means well fitted inhibition curve with a large enough effect; inconclusive means small, poorly fitted or top-dose-only effect; inactive means no such curve, though single readings can be large or run the other way. Only a selection was taken, and actives are over-represented in it overall. Potency means the concentration at half of the fitted maximal effect.", "data": [{"target": "Ubiquitin carboxyl-terminal hydrolase 2 (Homo sapiens) (UniProt O75604)", "sequence (O75604 whole entry, looked up)": "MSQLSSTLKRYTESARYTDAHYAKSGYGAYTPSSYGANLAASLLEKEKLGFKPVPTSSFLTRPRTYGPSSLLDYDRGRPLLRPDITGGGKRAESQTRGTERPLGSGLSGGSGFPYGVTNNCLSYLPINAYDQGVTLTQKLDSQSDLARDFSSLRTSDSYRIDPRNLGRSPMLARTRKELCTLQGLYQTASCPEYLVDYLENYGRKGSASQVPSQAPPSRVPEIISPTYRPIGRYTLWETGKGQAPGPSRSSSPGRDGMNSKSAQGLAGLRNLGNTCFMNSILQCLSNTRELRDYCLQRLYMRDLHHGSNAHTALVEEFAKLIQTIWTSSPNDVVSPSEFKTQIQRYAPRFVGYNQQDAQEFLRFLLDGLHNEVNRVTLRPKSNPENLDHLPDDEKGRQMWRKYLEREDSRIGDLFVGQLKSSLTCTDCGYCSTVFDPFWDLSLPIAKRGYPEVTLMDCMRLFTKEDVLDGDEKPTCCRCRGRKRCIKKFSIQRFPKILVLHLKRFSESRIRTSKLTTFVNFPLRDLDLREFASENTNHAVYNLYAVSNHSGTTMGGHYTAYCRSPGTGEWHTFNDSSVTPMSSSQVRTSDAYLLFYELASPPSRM", "assay": "qHTS Assay for Inhibitors of Ubiquitin-specific Protease USP2a; further: nearly all actives have a fitted effect of over 60% in size;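 on activity change, negative = inhibition: plate controls were DMSO for no effect and NEM full inhibition control for full effect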", "details": "USP2a enzymatic assay; Potency: qHTS inhibition; series mostly up to 38.3 µM; activity change, negative = inhibition: at the top concentration", "method_in_brief": "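USP2 core (20 nM final) was preincubated with compound for 30 min at RT in 20 mM Tris-HCl pH 8.0, 2 mM CaCl2, 2 mM beta-mercaptoethanol; Ub-PLA2 (20 nM) plus NBD C6-HPC (20 uM) then added, fluorescence read after 2.5 h.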", "values": [{"smiles": "CCCCN(C)Cc1c(C)[nH]c2ccc(Cl)cc2c1=O", "activity change, negative = inhibition": "-9.81% (inactive)"}, {"smiles": "Cn1cc(-c2nc3cnc(N4CCNCC4)nc3n(CCC#N)c2=O)c2ccccc21", "activity change, negative = inhibition": "212% (inactive)"}, {"smiles": "O=C1C2(c3ccccc3)CN(CCCO)CC1(c1ccccc1)CN(CCCO)C2", "activity change, negative = inhibition": "-3% (inactive)"}, {"smiles": "C=C(C)C1CC=C(CO)CC1", "note": "(stereo not drawn)", "activity change, negative = inhibition": "-3.8% (inactive)"}, {"smiles": "CN1CCCC1CCO[C@@](C)(c1ccccc1)c1ccc(Cl)cc1", "note": "(stereo partly drawn)", "activity change, negative = inhibition": "-0.877% (inactive)"}, {"smiles": "CC1(C)OC2CC3C4CCC5=CC(=O)CCC5(C)C4(F)C(O)CC3(C)[C@]2(C(=O)CCl)O1", "note": "(stereo partly drawn)", "activity change, negative = inhibition": "32.2% (inactive)"}, {"smiles": "Cc1cc(C)c(C#N)c(SCc2ccc3c(c2)OCO3)n1", "activity change, negative = inhibition": "-11.2% (inactive)"}, {"smiles": "O=C(NCc1cccnc1)c1cn(-c2ccccc2)nc1-c1cccs1", "activity change, negative = inhibition": "28.9% (inactive)"}, {"smiles": "Cc1nc2nc(COc3ccccc3)[nH]n2c(=O)c1C", "activity change, negative = inhibition": "-5.15% (inactive)"}, {"smiles": "CCOC(=O)Cc1csc(NC(=O)C(C)(C)C)n1", "activity change, negative = inhibition": "4.85% (inactive)"}, {"smiles": "Cc1nn(C)c(C)c1S(=O)(=O)N1CCc2ccccc21", "activity change, negative = inhibition": "2.65% (inactive)"}, {"smiles": "C=CCn1c(CSc2nc3ccccc3s2)nnc1SCC(=O)NCc1ccco1", "activity change, negative = inhibition": "22.9% (inactive)"}, {"smiles": "CCC12CN3CC(CC)(CN(C1)C31C(=O)N(C)c3ccc(C)cc31)C2=O", "note": "(stereo not drawn)", "activity change, negative = inhibition": "0.969% (inactive)"}, {"smiles": "CC12C(=O)N(n3cnnc3)C(=O)C1C1C=CC2C1", "note": "(stereo not drawn)", "activity change, negative = inhibition": "0.802% (inactive)"}, {"smiles": "Oc1ccc2c(c1)OCC1c3cc4c(cc3OC21)OCO4", "note": "(stereo not drawn)", "activity change, negative = inhibition": "-11.2% (inactive)"}, {"smiles": "COc1ccc(CNC2CCCCC2)cc1", "activity change, negative = inhibition": "6.59% (inactive)"}, {"smiles": "CC(C)NC(=O)N1CC[C@@]2(CCCN(C(=O)c3cccn3C)C2)C1", "activity change, negative = inhibition": "15.7% (inactive)"}, {"smiles": "Cc1ccc2c(CSc3nncs3)cc(=O)oc2c1", "activity change, negative = inhibition": "35.6% (inactive)"}, {"smiles": "CC[C@@H]1Cc2cc(O)ccc2C2=C1c1ccc(O)cc1C[C@H]2CC", "Potency": "25.1 µM (active)"}, {"smiles": "CC(=O)OCC(=O)[C@@]1(O)CCC2C3CCC4=CC(=O)CC[C@]4(C)C3C(=O)C[C@]21C", "note": "(stereo partly drawn)", "activity change, negative = inhibition": "-9.52% (inactive)"}, {"smiles": "CC(C)NC(=O)N1CCC2(CC1)CCN(C(=O)c1cccn1C)CC2", "activity change, negative = inhibition": "8.09% (inactive)"}, {"smiles": "O=C(NCCCNCc1ccccc1)c1ccc(/C=N/O)nc1", "activity change, negative = inhibition": "5.49% [at 7.66 µM] (inactive)"}, {"smiles": "CC(NC(=O)Nc1ccccc1)c1ccccc1", "note": "(stereo not drawn)", "activity change, negative = inhibition": "1.41% (inactive)"}, {"smiles": "COc1ccc(CCC(=O)c2c(O)cc(OC3OC(CO)C(O)C(O)C3O[C@@H]3OC(C)C(O)C(O)C3O)cc2O)cc1O", "note": "(stereo partly drawn)", "activity change, negative = inhibition": "-9.52% (inactive)"}, {"smiles": "CCC(=O)N1c2ccc(S(=O)(=O)CCC(=O)N3CCN(c4ccccc4)CC3)cc2CC1C", "note": "(stereo not drawn)", "activity change, negative = inhibition": "9.9% (inactive)"}, {"smiles": "FC(F)(F)c1ccccc1-c1nc(-n2ccnc2)c2ccccc2n1", "activity change, negative = inhibition": "-26.3% (inactive)"}, {"smiles": "COC(=O)[C@H](Cc1ccccc1)NC(=O)N1CC(C)OC(C)C1", "note": "(stereo partly drawn)", "activity change, negative = inhibition": "-0.592% (inactive)"}, {"smiles": "COc1cccc(C(CC(=O)NCCN2CCOCC2)NS(=O)(=O)c2ccc(C)cc2)c1OC", "note": "(stereo not drawn)", "activity change, negative = inhibition": "4.84% (inactive)"}, {"smiles": "Nc1nc2nc(Cl)[nH]c2c(=O)[nH]1", "activity change, negative = inhibition": "18.5% (inactive)"}, {"smiles": "CCCS(=O)(=O)N1CCCC(C(=O)NCCN2CCCCC2C)C1", "note": "(stereo not drawn)", "activity change, negative = inhibition": "-14% (inactive)"}, {"smiles": "COc1cc(OC)c2c(c1Cl)OC1(C2=O)C(O)=CC(=O)CC1C", "note": "(stereo not drawn)", "activity change, negative = inhibition": "7.89% (inactive)"}, {"smiles": "CCCN1Cc2cccc(C(=O)NCc3ccccc3)c2C1=O", "activity change, negative = inhibition": "6.55% (inactive)"}, {"smiles": "COCCCN1C(=O)c2ccc(C(=O)Nc3ccc(OC)cc3OC)cc2C1=O", "activity change, negative = inhibition": "13.4% (inactive)"}, {"smiles": "O=c1c(-c2cc(F)cc(F)c2)nc2cnc(Oc3ccccc3)nc2n1C[C@H]1CCCO1", "activity change, negative = inhibition": "58.2% (inactive)"}, {"smiles": "CC(C)=CCC/C(C)=C/CC/C(C)=C/CC/C(C)=C/CO", "activity change, negative = inhibition": "-13.7% (inactive)"}, {"smiles": "O=C(NCCSc1ccccc1)c1ccco1", "activity change, negative = inhibition": "4.74% (inactive)"}, {"smiles": "COc1c(C(C)C)oc2cc3oc(=O)ccc3cc12", "activity change, negative = inhibition": "1.16% (inactive)"}, {"smiles": "O=C(O)c1ccc(COCC(F)(F)F)cc1", "activity change, negative = inhibition": "-7.83% (inactive)"}, {"smiles": "CCN(Cc1ccncc1)C(=O)c1cccc(S(=O)(=O)N2CCOCC2)c1", "activity change, negative = inhibition": "-1.77% (inactive)"}, {"smiles": "CCCCNc1nc2ccccc2nc1NS(=O)(=O)c1cccs1", "activity change, negative = inhibition": "11.4% (inactive)"}, {"smiles": "CC(=O)c1c(N2CCOCC2)nc(=S)n(-c2cc(C)ccc2C)c1C", "activity change, negative = inhibition": "-3.02% (inactive)"}, {"smiles": "CCOc1c(N2CCCCC2)c(=O)c1=O", "activity change, negative = inhibition": "-9.98% (inactive)"}, {"smiles": "O=C(NCCCN1CCCCCC1)C1CC(=O)N(C2CCCC2)C1", "note": "(stereo not drawn)", "activity change, negative = inhibition": "4.66% (inactive)"}, {"smiles": "CC1CC[C@@]23CCC4(C)[C@@]5(C)CCC6C(C)(C)C(O)CC[C@@]6(C)C5C=C[C@@]4(OC2=O)C3C1C", "note": "(stereo partly drawn)", "activity change, negative = inhibition": "5.73% (inactive)"}, {"smiles": "Cc1cccc(C(=O)Nc2ccc(CC(=O)O)cc2)c1", "activity change, negative = inhibition": "3% (inactive)"}, {"smiles": "NC(=O)C1CC=CCC1C(=O)OCC(Cl)=C(Cl)Cl", "note": "(stereo not drawn)", "activity change, negative = inhibition": "12.5% (inactive)"}, {"smiles": "CC(=O)Nc1ccc(S(=O)(=O)N2CCSCC2)cc1", "activity change, negative = inhibition": "-7.08% (inactive)"}, {"smiles": "O=C(NCc1ccc(Cl)c(Cl)c1)c1cccnc1", "activity change, negative = inhibition": "8.48% [at 7.66 µM] (inactive)"}, {"smiles": "Cc1ccc(S(=O)(=O)N(C)CC(=O)NC2CCCC2)cc1", "activity change, negative = inhibition": "6.82% (inactive)"}, {"smiles": "Nc1nc2[nH]c(=O)c(=O)[nH]c2c(=O)[nH]1", "activity change, negative = inhibition": "-4.69% (inactive)"}, {"smiles": "COc1cc(OC)c(NC(=O)c2ccc(Br)o2)cc1Cl", "activity change, negative = inhibition": "12% [at 7.66 µM] (inactive)"}, {"smiles": "CC1C(O)CC2C(C(=O)O)=CO[C@@H](O[C@H]3OC(CO)C(O)C(O)C3O)C21", "note": "(stereo partly drawn)", "activity change, negative = inhibition": "-4.3% (inactive)"}, {"smiles": "COC1[C@H](OC(N)=O)C(O)[C@H](Oc2ccc3c(O)c(NC(=O)c4ccc(O)c(CC=C(C)C)c4)c(=O)oc3c2C)OC1(C)C", "note": "(stereo partly drawn)", "activity change, negative = inhibition": "5.79% (inactive)"}]}]}
